Consider 19 compounds from ChEMBL document CHEMBL5308504, “Tm Shift (DSF) assay results for EUbOPEN Chemogenomics Library” (2023).

Values joined by “and” are separate entries in the source; they are usually repeats but may differ in a detail not shown here. Equal values may be shown once.

Holding throughout (conditions): Compound concentration 20.0 uM, Protein concentration 2.0 uM, Result type QC Liability
The target of assay [1] is Tyrosine-protein kinase ABL1 (Homo sapiens) (UniProt P00519).
Chain of Tyrosine-protein kinase ABL1 (Homo sapiens) (P00519 whole entry): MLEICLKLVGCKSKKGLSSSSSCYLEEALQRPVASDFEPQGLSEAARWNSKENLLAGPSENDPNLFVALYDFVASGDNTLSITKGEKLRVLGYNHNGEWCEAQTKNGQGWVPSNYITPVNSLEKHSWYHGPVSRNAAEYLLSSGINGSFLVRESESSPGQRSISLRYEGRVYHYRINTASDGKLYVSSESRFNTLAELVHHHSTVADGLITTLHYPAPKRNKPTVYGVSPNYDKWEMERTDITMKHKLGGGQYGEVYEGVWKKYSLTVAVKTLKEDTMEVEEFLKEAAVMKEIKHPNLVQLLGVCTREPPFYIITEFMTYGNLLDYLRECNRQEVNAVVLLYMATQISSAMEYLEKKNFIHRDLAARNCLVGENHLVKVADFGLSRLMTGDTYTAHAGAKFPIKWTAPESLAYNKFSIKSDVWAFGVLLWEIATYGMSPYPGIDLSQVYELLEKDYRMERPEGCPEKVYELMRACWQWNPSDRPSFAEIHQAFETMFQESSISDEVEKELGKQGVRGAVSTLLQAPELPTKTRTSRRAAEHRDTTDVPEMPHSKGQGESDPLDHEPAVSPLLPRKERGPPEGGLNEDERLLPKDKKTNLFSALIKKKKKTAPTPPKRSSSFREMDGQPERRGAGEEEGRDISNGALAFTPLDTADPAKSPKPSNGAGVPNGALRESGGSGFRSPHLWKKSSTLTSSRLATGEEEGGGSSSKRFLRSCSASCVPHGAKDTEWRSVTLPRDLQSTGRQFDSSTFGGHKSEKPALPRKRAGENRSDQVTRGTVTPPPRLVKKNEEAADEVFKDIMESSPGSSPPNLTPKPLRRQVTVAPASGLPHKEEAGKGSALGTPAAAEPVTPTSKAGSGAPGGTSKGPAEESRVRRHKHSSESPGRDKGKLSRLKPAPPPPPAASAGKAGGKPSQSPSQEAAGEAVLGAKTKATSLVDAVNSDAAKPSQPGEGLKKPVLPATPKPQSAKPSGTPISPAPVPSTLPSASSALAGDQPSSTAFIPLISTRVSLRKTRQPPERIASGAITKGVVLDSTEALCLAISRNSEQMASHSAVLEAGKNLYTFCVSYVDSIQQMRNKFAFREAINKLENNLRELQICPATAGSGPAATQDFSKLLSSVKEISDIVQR
Assay [2] deals with Cyclin-dependent kinase 2 (Homo sapiens) (UniProt P24941).
Assay [3] concerns the target Casein kinase I isoform delta (Homo sapiens) (UniProt P48730).
Assay [4] has as its target Glycogen synthase kinase-3 beta (Homo sapiens) (UniProt P49841).
For assay [5], the target named is Mitogen-activated protein kinase 1 (Homo sapiens) (UniProt P28482).
Chain of Mitogen-activated protein kinase 1 (Homo sapiens) (P28482 whole entry): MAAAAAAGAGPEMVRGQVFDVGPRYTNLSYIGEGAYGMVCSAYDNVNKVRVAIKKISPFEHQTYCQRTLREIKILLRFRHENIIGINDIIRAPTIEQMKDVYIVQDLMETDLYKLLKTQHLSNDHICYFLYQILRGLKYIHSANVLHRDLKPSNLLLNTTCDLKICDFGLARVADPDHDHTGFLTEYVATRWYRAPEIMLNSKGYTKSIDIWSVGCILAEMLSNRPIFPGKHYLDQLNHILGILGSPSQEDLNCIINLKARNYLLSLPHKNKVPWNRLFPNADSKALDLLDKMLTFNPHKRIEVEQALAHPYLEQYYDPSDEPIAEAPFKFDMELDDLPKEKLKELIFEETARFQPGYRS
For assay [6], the target named is T1, Aurora kinase A (Homo sapiens) (UniProt O14965).
T1 sequence (whole entry): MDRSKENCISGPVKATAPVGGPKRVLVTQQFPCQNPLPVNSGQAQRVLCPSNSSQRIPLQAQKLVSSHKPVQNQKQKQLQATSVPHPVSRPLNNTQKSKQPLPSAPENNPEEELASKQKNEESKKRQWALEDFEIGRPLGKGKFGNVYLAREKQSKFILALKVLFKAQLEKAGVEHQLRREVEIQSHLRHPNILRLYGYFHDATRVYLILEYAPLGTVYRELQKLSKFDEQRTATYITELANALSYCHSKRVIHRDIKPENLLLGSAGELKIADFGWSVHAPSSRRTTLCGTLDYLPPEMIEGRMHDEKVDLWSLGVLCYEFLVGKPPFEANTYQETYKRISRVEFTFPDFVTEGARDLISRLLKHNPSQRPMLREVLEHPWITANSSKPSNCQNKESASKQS

Chain of Glycogen synthase kinase-3 beta (Homo sapiens) (P49841 whole entry, looked up): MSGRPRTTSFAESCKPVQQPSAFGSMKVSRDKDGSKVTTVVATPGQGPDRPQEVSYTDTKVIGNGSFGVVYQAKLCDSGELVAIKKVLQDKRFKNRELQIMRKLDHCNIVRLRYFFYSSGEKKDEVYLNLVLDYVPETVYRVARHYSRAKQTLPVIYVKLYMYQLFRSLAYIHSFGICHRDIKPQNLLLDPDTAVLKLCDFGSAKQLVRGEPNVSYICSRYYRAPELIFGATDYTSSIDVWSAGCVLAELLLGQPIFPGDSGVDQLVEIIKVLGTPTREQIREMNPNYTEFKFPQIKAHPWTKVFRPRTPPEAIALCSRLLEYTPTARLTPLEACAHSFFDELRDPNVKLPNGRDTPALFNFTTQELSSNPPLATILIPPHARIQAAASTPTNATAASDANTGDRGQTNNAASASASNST
Chain of Casein kinase I isoform delta (Homo sapiens) (P48730 whole entry, looked up, canonical isoform): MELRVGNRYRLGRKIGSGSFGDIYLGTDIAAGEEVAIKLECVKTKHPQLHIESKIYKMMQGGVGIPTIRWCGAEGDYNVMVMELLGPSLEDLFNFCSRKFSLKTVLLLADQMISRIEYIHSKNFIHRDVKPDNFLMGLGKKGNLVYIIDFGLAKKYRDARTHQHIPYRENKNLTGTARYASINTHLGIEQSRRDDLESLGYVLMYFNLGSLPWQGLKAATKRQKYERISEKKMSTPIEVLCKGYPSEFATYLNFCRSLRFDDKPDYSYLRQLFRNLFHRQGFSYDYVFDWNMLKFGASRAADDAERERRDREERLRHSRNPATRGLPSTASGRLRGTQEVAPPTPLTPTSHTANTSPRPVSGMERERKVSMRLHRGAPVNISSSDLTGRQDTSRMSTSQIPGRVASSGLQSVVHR

Regarding `Cc1c(N2CCNCC2)nc2ccc(Br)cc2c1C(=O)NC[C@H](CCC(=O)O)c1ccccc1Cl`, the ΔTm (in general, the shift of the melting midpoint relative to a reference) in assay [1] is 0.01 °C; in assay [2] it was 0.4 °C; in assay [3], 0.62 °C; in assay [4], 0.03 °C; in assay [5], 0.18 °C; in assay [6] it was 0.41 °C.

Consider `O=C(CCCN1CCC(O)(c2ccc(Cl)cc2)CC1)c1ccc(F)cc1`, for which the ΔTm is 0.25 °C in assay [1]; 0.82 °C in assay [2]; 0.25 °C in assay [3]; -0.66 °C in assay [4]; 0.38 °C in assay [5]; -0.3 °C in assay [6].

As to `CC1CCN(C(=O)[C@H](CCn2cccc2C#N)NS(=O)(=O)c2cccc3[nH]ccc23)CC1`, the ΔTm in assay [1] is 0.43 °C; in assay [2], 0.31 °C; in assay [3] it was 0.54 °C; in assay [4], 0.64 °C; in assay [5] it was 0.72 °C; in assay [6] it was -0.11 °C.

With `O=C(O)CCC/C=C\C[C@@H]1[C@@H](/C=C/[C@@H](O)COc2cccc(C(F)(F)F)c2)[C@H](O)C[C@@H]1O`, the ΔTm is 0.54 °C in assay [1]; 0.59 °C in assay [2]; 0.07 °C in assay [3]; 0.65 °C in assay [4]; -0.39 °C in assay [5]; -0.25 °C in assay [6].

Consider `Oc1c(CN2CCCC2)cc(COCc2ccccc2)c2cccnc12`, for which the ΔTm in assay [1] was 0.07 °C; in assay [2] it was 0.07 °C; in assay [3], 1.22 °C; in assay [4], -0.76 °C; in assay [5], 0.33 °C; in assay [6], -1.78 °C.

In the case of `NC(=O)c1ccc(-c2nc(-c3ccc4c(c3)OCCO4)c(-c3ccccn3)[nH]2)cc1`, the thermal shift (ΔTm) is 1 °C in assay [1]; -0.38 °C in assay [2]; 5.39 °C in assay [3]; -0.91 °C in assay [4]; 0.36 °C in assay [5]; -1.32 °C in assay [6].

Consider `Cn1cc(-n2cnc3c(NCc4nc5cc(Cl)c(Cl)cc5[nH]4)nc(N4CCOCC4)nc32)cn1`, for which the ΔTm in assay [1] is -0.15 °C; in assay [2], 0.06 °C; in assay [3], -0.03 °C; in assay [4], 2.12 °C; in assay [5] it was -0.02 °C; in assay [6] it was 0.53 °C.

As for `N#Cc1ccc(C#CC[C@@H](C#N)NC(=O)[C@H]2CCCCN2)cc1F`, the ΔTm is -0.48 °C in assay [1]; -0.17 °C in assay [2]; 0.45 °C in assay [3]; -0.17 °C in assay [4]; -0.62 °C in assay [5]; -0.01 °C in assay [6].

For the compound `C[C@@H]1COCCN1c1cc(=O)n2c(n1)N(Cc1cncc(Cl)c1)[C@H](C(F)(F)F)CC2`, the ΔTm was 0.53 °C in assay [1]; 0.54 °C in assay [2]; 0.16 °C in assay [3]; 0.4 °C in assay [4]; 0.34 °C in assay [5]; -0.23 °C in assay [6].

`CN1CCN(c2ccc(/C=C(\C#N)c3ccccc3Br)cc2)CC1`: the ΔTm is -0.04 °C in assay [1]; 0.19 °C in assay [2]; 0.85 °C in assay [3]; -0.47 °C in assay [4]; 0.11 °C in assay [5]; -1.83 °C in assay [6].

With `Cc1c(N2CCCC2)nc2ccc(Br)cc2c1C(=O)NC[C@H](CCC(=O)O)c1ccccc1Cl`, the ΔTm in assay [1] is -0.28 °C and -0.08 °C; in assay [2], -0.21 °C and 0.71 °C; in assay [3] it was -0.02 °C and 0.51 °C; in assay [4], -0.57 °C and -1.1 °C; in assay [5], -0.65 °C and 0.37 °C; in assay [6], -0.24 °C and -0.2 °C.

As for `C=CC1C[C@]1(NC(=O)[C@@H]1C[C@@H](Oc2cc(-c3csc(NC(=O)C(C)C)n3)nc3c(Br)c(OC)ccc23)CN1C(=O)[C@@H](NC(=O)OC1CCCC1)C(C)(C)C)C(=O)O` (some centres undefined), the ΔTm was 0.33 °C in assay [1]; 0.56 °C in assay [2]; 0 °C in assay [3]; -2.17 °C in assay [4]; -1.13 °C in assay [5]; 0.81 °C in assay [6].

For the compound `Cc1nc2ccc(Cl)cc2c(-c2ccccc2)c1CC(=O)O`, the ΔTm in assay [1] was determined as 0.63 °C; in assay [2] it was 0.84 °C; in assay [3], 0.35 °C; in assay [4], 0.14 °C; in assay [5], 0.28 °C; in assay [6] it was 0.17 °C.

As to `O=C(N[C@H]1CCC[C@H](CO)C1)C1CCN(c2nc3cc(Cl)c(-c4ccc(Cl)cc4)cc3o2)CC1`, the ΔTm in assay [1] is 1.38 °C; in assay [2], -3.19 °C; in assay [3], -6.76 °C; in assay [4] it was 1.1 °C; in assay [5], -10.4 °C; in assay [6], -2.13 °C.

For `COc1cc(-c2cncc(-c3ccc(N4CCN(C(C)C)CC4)cc3)c2C)cc(F)c1C(=O)N1CCCC1`, the ΔTm in assay [1] was 0.7 °C; in assay [2], 0.41 °C; in assay [3], 0.26 °C; in assay [4] it was -0.59 °C; in assay [5] it was 0.53 °C; in assay [6] it was -0.62 °C.

Regarding `C[S+]([O-])c1ccc(-c2nc(-c3cccc(I)c3)c(-c3ccncc3)[nH]2)cc1` (centres undefined), the ΔTm in assay [1] was 0.33 °C; in assay [2] it was -0.2 °C; in assay [3], 2.61 °C; in assay [4], 5.08 °C; in assay [5], -1.08 °C; in assay [6], -1.53 °C.

For `COc1ccc(CC[C@@H](OC(=O)[C@H]2CCCCN2C(=O)[C@@H](c2cc(OC)c(OC)c(OC)c2)C2CCCCC2)c2cccc(OCCN3CCOCC3)c2)cc1OC`, the ΔTm in assay [1] was -1.34 °C; in assay [2] it was -4.12 °C; in assay [3], -1.85 °C; in assay [4], -1.12 °C; in assay [5] it was -0.42 °C; in assay [6], -1.27 °C.

Consider `COc1cc(F)ccc1-c1ncnc(Nc2cccc(C[S@](C)(=N)=O)c2)n1`, for which the ΔTm in assay [1] came out at 2.58 °C; in assay [2] it was 3.09 °C; in assay [3], 0.27 °C; in assay [4], 10.1 °C; in assay [5] it was 0.36 °C; in assay [6] it was 3.39 °C.

`CCOC(=O)c1cc2cc(-c3cc(C(=O)NCc4ccc(C(=O)O)cc4)nn3C)ccc2[nH]1`: the shift in melting temperature (ΔTm) was 0.13 °C in assay [1]; -0.6 °C in assay [2]; 0.53 °C in assay [3]; 0.78 °C in assay [4]; -0.1 °C in assay [5]; 1.73 °C in assay [6].
